The list is not random: actives were taken first. Their share in the collection is about 2.3%.
Pol eta inh-1: blocks human DNA polymerase eta activity; Q9Y253; recombinant Pol eta, fluorescent DNA replication assay; Potency, µM (series often up to 114 µM), for inactives: top-dose activity change, negative = inhibition, actives largely listed as inhibitors; 390,000 compounds, 1.2% hits; AID 588591; also: potency is read from the fitted curve at half-maximal effect; % is scaled to controls: 0 for no effect and ±100 for the full control effect
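Pol eta (10 nM) was preincubated with compounds for 15 min at room temperature, after which fluorescent replication substrate (50 nM final) was added to start the reaction. Fluorescence was read kinetically at 0 and 10 min.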
POLB inh: DNA polymerase beta (human) inhibition | P06746 | Pol beta primer extension/strand displacement, fluorescence kinetic | Potency, µM (top dose mostly 114 µM), without a hit: at the highest dose activity change, negative = inhibition, hits mostly inhibitors | 340,000 compounds, 1.3% hits; also: potency is read from the fitted curve at half-maximal effect; % is scaled to controls: 0 for no effect and ±100 for the full control effect
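Pol beta (10 nM) and compounds were preincubated 15 min at room temperature, then 50 nM substrate (final) started primer extension/strand displacement. Reads were taken at 0 and 10 min; concentration-response data were fitted to a four-parameter Hill equation.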
WRN helicase inh: blocks human WRN helicase. WRN helicase unwinding, fluorescent forked duplex, kinetic. Potency, µM (highest dose often 114 µM), without a hit: at the top dose activity change, negative = inhibition, hits mostly inhibitors. 360,000 compounds, 0.46% hits. AID 651768; also: potency is read from the fitted curve at half-maximal effect; % is scaled to controls: 0 for no effect and ±100 for the full control effect; nearly all actives have a fitted effect of over 55% in size
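Enzyme (20 nM final) and test compound sit together 15 min at room temperature before substrate addition. Substrate is a single-forked duplex oligonucleotide (100 nM) labelled with fluorophore and quencher, with 2 mM ATP; helicase unwinding raises red fluorescence, read kinetically.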
Pol kappa inh-1: DNA polymerase kappa (human) inhibition; Q9UBT6; purified Pol kappa, fluorescent DNA synthesis assay, 10 min; Potency, µM (top dose mostly 107 µM), inactives show at the highest dose activity, negative = inhibition, most hits filed as inhibitors; 400,000 compounds, 0.53% hits; also: potency is read from the fitted curve at half-maximal effect; % is scaled to controls: 0 for no effect and ±100 for the full control effect
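Inhibition of 10 nM Pol kappa is measured by a fluorescent read-out at 0 and 10 min following addition of 50 nM substrate (final), with a 15-min room-temperature compound preincubation.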
POLI inh: DNA polymerase iota (human) inhibition; Q9UNA4; Pol iota fluorescent replication assay, 10 min; Potency, µM (top dose mostly 115 µM), without a hit: at the highest dose activity, negative = inhibition, actives largely listed as inhibitors; 390,000 compounds, 1% hits; also: potency is read from the fitted curve at half-maximal effect
Target sequence (Q9UNA4 whole entry, looked up): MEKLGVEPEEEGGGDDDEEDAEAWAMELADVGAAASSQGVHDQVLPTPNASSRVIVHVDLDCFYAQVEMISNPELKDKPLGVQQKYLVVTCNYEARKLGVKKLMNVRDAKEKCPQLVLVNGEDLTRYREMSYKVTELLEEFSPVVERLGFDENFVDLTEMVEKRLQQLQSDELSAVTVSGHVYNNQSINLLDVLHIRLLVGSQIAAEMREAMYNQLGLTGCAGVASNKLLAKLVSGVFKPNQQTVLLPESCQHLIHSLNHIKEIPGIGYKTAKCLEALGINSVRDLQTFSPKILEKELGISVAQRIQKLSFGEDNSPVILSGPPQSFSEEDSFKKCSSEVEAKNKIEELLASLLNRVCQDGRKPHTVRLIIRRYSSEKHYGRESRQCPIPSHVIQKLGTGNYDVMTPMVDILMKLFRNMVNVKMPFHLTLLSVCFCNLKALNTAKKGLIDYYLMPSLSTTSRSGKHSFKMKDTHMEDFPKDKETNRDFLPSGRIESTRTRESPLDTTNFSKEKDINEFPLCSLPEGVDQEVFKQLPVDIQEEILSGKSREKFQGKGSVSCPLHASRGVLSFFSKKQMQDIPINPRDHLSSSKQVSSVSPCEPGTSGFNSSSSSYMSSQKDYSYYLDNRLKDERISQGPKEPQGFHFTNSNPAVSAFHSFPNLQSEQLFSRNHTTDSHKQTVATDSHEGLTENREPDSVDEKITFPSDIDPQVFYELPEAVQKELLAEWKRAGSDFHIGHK
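Pol iota at 10 nM preincubated 15 min with compounds at room temperature; reaction started with fluorescent substrate, 50 nM final. Fluorescence read kinetically at 0 and 10 min; buffer-only wells as negative control.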
GALK inh confirm: galactokinase (human) inhibition, confirmation; shares compounds with Pol eta inh-1; 150 compounds, 70% hits; Potency, µM (doses to about 115 µM), for inactives: at the top dose activity, negative = inhibition, most hits filed as inhibitors; purified GALK, Kinase-Glo ATP depletion luminescence
Redox cycling: generates H2O2 by redox cycling, flagging GALK artifacts. 150 compounds, 40% hits. shares compounds with Pol eta inh-1. Potency, µM (titrated, usually from 115 µM), for inactives: at the highest dose activity change, negative = H2O2 signal, usual class: inhibitors. Phenol red-HRP H2O2 redox cycling, absorbance 600 nm
HEK293 tox: reduces HEK-293 cell viability in GALK counter-screen. shares compounds with Pol eta inh-1. HEK-293 viability, ATP luminescence (CellTiter-Glo), 24/48 h. Potency, µM (top dose mostly 46.1 µM), for inactives: at the highest dose activity change, negative = cytotoxicity, hits mostly inhibitors. 170 compounds, 10% hits. AID 2547; also: potency is read from the fitted curve at half-maximal effect; % is scaled to controls: 0 for no effect and ±100 for the full control effect
Pol kappa inh-2: confirmation of human DNA polymerase kappa inhibitors; 920 compounds, 76% hits; shares compounds with Pol eta inh-1; Potency, µM, most hits filed as inhibitors; purified Pol-kappa, fluorescent strand-displacement substrate; also: potency is read from the fitted curve at half-maximal effect
Pol eta inh-2: confirmation of human DNA polymerase eta inhibitors. 2,600 compounds, 64% hits. Pol eta primer extension, TAMRA/BHQ fluorescence, 10 min. shares compounds with Pol eta inh-1. Potency, µM, most hits filed as inhibitors. AID 720502; also: potency is read from the fitted curve at half-maximal effect
The depositor's hits bear a star; u = inconclusive; x = not tested or not shown; [ ] = another dose, or the depositor's remark. Calls follow the shape of the dose curve; as a rule, active = well fitted curve in the direction sought with a large enough effect; inconclusive = small, poorly fitted or top-dose-only effect, or another doubt; inactive = no such curve, though single readings can be large; an effect the other way counts as inactive or inconclusive.

SMILES | Pol eta inh-1 | POLB inh | WRN helicase inh | Pol kappa inh-1 | POLI inh | Pol eta inh-2 | others
CC(C)C1Nc2c(O)cc(Cl)c([N+](=O)[O-])c2C2C=CCC21 (centres undefined) | 2% | u | -3%[11.6 µM] | 1%[60.1 µM] | u | x
O=C1NNC(c2ccccc2)=N/C1=C\c1ccccc1Cl | -32% | -3% | -34% | 1% | u | x
Cc1ccc(CSCc2ccc(C(=O)NCCc3ccc(Cl)cc3)o2)cc1 | -3% | -20% | x | -4%[60.1 µM] | -23% | x
O=C1/C(=C\c2cccc([N+](=O)[O-])c2O)SC(=S)N1Cc1ccccc1 | 79µM* | 35µM* | u | -32% | u | u
COc1cccc2c1-c1c(O)cccc1C2=O | -3% | -27% | -14% | -19% | u | x
CC1(OC(=O)C2CCCC2)C(=O)C=C2C=C(c3ccsc3)N(Cc3ccco3)C=C2C1=O (centres undefined) | -14% | u | -14% | 25µM* | u | 2.4*
Cc1ccccc1CNC(=O)Nc1ccc2c(c1)N(C)C(=O)c1ccccc1S2 | -17% | -10% | x | -1% | -2% | x
O=S(=O)(c1ccc(Cl)cc1)c1nc(-c2cccs2)oc1SCc1ccccc1F | -15% | 5% | x | -1% | 16% | x
Cc1cc(C)c2nc(NC(=O)C3CC(=O)N(Cc4ccco4)C3)sc2c1 (centres undefined) | -4% | -1% | 2% | -8% | 75% | x
N=C1/C(=C/c2cccs2)C(=O)N=C2SN=C(SCc3ccccc3)N12 | 25µM* | u | u | -4% | u | x | GALK inh confirm=42µM*;Redox cycling=1%;HEK293 tox=-7%
CC(Oc1ccc2ccc(=O)oc2c1)C(=O)NC(Cc1c[nH]c2ccc(O)cc12)C(=O)O (centres undefined) | 22µM* | u | -12% | u | u | u
Nc1c(C(=O)Nc2cccc(C(=O)O)c2)sc2nc3c(cc12)CCCC3 | u | 1% | -11%[11.6 µM] | -9% | 23% | u | Pol kappa inh-2=21*
CN(C(=O)c1ccc(OCC=C(c2ccccc2)c2ccccc2)cc1)c1ccccc1I | x | x | x | -10% | -3% | x
CCCn1c2ccccc2c2cnn(CC(=O)NCc3ccc(OC)cc3)c(=O)c21 | -17% | 0% | x | -19%[60.1 µM] | 10% | x
O=C(Cn1c(=O)n(Cc2ccc(C(=O)NCc3ccc4c(c3)OCO4)cc2)c(=O)c2ccccc21)Nc1ccc(F)cc1F | 79µM* | 10µM* | x | -4% | u | x | Pol kappa inh-2=u
Cc1ncnc2nc[nH]c12 | x | x | x | -11% | 22% | x
O=C(CSc1nc2ccccc2c(=O)n1Cc1ccco1)NCc1ccco1 | 79µM* | u | -33%[57.1 µM] | u | 32µM* | u
C#CCOCCOCCOCCNc1nc(N2CCN(C(=O)CCCCCCCCCCNC(=O)Cn3cc(C[C@@H](C)O)nn3)CC2)nc(N2CCN(C(=O)CCCCCCCCCCNC(=O)[C@@H](CCSC)n3cc(CCO)nn3)CC2)n1 | -18% | x | 0% | 13% | -15% | x
COc1ccc(/C=N/Nc2nc(C)cc(-c3ccccc3)n2)c(OC)c1 | 10% | 1% | -33% | 6% | 192% | x
C#CCN(Cc1ccc(OC)cc1)S(=O)(=O)C=C | x | x | x | -17% | -15% | x
Cc1cccc(N=C2NC(=O)/C(=C/C=C/c3ccco3)S2)c1 | 20µM* | 20µM* | u | u | 18µM* | u
COc1ccc(-n2nnc3c(=O)n(CC(=O)N4CCC(C)CC4)cnc32)cc1 | -5% | -7% | -6% | 10% | 17% | x | GALK inh confirm=-5%;Redox cycling=1%;HEK293 tox=-5%
CN(C)c1ccc(N=Cc2ccncc2)cc1 | x | x | x | -19% | u | x
N=C1/C(=C\c2coc3ccccc3c2=O)C(=O)N=C2SC=CN12 | 40µM* | u | -21%[57.1 µM] | u | -3% | u
O=C1NC(=Nc2ccccc2Cl)S/C1=C\c1cccc([N+](=O)[O-])c1O | u | u | -21%[11.6 µM] | -31% | u | u | Pol kappa inh-2=17*
SMILES | Pol eta inh-1 | POLB inh | WRN helicase inh | Pol kappa inh-1 | POLI inh | Pol eta inh-2 | others
O=C(Cc1ccc(S(=O)(=O)N2CCCCC2)s1)Nc1cccc2ccccc12 | -12% | 7% | 16% | -17% | 21% | x
COc1ccc(/C=C/C(=O)O)cc1S(=O)(=O)N1CCCCC1 | 0% | u | 10% | 14% | 30% | x
O=C(O)c1ccc(-n2[nH]c3c(c2=O)CCCC3)cc1 | 35µM* | 28µM* | -5%[57.1 µM] | u | u | u | Pol kappa inh-2=24*
CN1/C(=C\C=C(C#N)C#N)C(C)(C)c2ccccc21 | u | -13% | -9% | 1% | 0% | x
COc1ccc(CCNC(=O)Cn2nnc(-c3cccc(C(F)(F)F)c3)n2)cc1OC | 6% | -15% | x | -13% | u | x
O=[N+]([O-])c1cc([N+](=O)[O-])c2oc(-c3ccccc3)c(Br)c2c1O | 25µM* | 28µM* | u | u | u | x | GALK inh confirm=53µM*;Redox cycling=7%;HEK293 tox=-8%
Fc1ccc(C(c2ccc(F)cc2)N2CCN(CC=Cc3ccccc3)CC2)cc1 | x | x | x | -5%[19.4 µM] | x | x
Cn1cc(S(=O)(=O)N2CCCC2)cc1C(=O)O | 22µM* | x | 0% | -24% | u | x | Pol kappa inh-2=u
CN(C)CCNc1ccc2nnn3c4ccc(O)cc4c(=O)c1c23 | u | x | 23%[11.6 µM] | -42% | u | x
O=C(CN1C(=O)S/C(=C\c2ccccc2)C1=O)NC1CCS(=O)(=O)C1 (centres undefined) | -2% | 42% | 0% | 10% | 45% | x
CCOc1ccc2nc(N3CCCC(C(=O)Nc4ccc(OC)cc4)C3)sc2c1 (centres undefined) | -15% | -3% | x | -3% | 17% | x
Cc1cccc(NC(=O)CN2C(=O)N/C(=C/c3ccc(C)s3)C2=O)c1 | -7% | 0% | -27% | -17% | -14% | x
COc1cc(OC)c2c(c1)OC(c1ccccc1)CC2=O (centres undefined) | x | x | x | -9%[19.4 µM] | x | x
CCCc1cc(=O)[nH]c(SCC(=O)Nc2sccc2C#N)n1 | u | x | u | u | 18µM* | u

High-throughput results from PubChem.
